# Experimental data from PubChem BioAssay (EPA / NIEHS).
# Where “and” joins values, the source holds several entries; their conditions need not be identical. Identical values can stand only once. Inconclusive results are not listed. Some compounds were tested as several samples or in several runs, with calls that do not always agree. Calls of active or inactive are those of the source. Rule for the calls: active = hit-call score of the fitted dose curve at least 0.9, where 1 is the maximum; inconclusive = response in the unintended direction; inactive = score below 0.9.
# Assays:
# [1] = ACEA_AR_agonist_AUC_viability: ACEA Biosciences xCELLigence Real-Time Cell Analysis on Androgen Receptor Agonism for Viability (AID 2283775);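 for AC50: viability read 80 hours after compound addition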
# In short: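 Read-out is area under the impedance curve at 80 h post-dose in 22Rv1 cells, with DMSO as baseline and signal loss taken as reduced viability. Compounds ran in duplicate from 100 uM final.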
# [2] = ACEA_AR_antagonist_AUC_viability: ACEA Biosciences xCELLigence Real-Time Cell Analysis on Androgen Receptor Antagonism for Viability (AID 2283776);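 note: 22Rv1 human prostate cancer cells growing on impedance electrode plates; area under impedance growth curve at 80 h after dosing as viability; hits lower the growth signal relative to DMSO meaning cytotoxicity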
# In short: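 22Rv1 prostate cells, continuous dosing up to 100 uM final (0.5% DMSO max), duplicate plates. Growth measured by impedance; AUC at 80 h, loss of signal vs DMSO.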
# [3] = ACEA_ER_AUC_viability: ACEA Biosciences xCELLigence Real-Time Cell Analysis on Estrogen Receptor Agonism for Viability (AID 2283782);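 note: continuous compound exposure with impedance area under curve over 80 h; hit means loss of impedance signal meaning reduced cell growth or viability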
# In short: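 T-47D; phenol red-free RPMI1640 + 10% CS-FBS; 8 conc., 1:4 serial, max 100 uM final, ≤0.5% DMSO; n = 2; continuous exposure; impedance monitored to 80 h post-dose; AUC vs DMSO.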
# [4] = target: AR (gene 367) (UniProt P10275); experiment: ACEA_AR_agonist_80hr: ACEA Biosciences xCELLigence Real-Time Cell Analysis on Androgen Receptor Agonism for Proliferation (AID 2283783);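 note: hits increase impedance growth signal above DMSO baseline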
# Chain of AR (gene 367) (P10275 whole entry, looked up): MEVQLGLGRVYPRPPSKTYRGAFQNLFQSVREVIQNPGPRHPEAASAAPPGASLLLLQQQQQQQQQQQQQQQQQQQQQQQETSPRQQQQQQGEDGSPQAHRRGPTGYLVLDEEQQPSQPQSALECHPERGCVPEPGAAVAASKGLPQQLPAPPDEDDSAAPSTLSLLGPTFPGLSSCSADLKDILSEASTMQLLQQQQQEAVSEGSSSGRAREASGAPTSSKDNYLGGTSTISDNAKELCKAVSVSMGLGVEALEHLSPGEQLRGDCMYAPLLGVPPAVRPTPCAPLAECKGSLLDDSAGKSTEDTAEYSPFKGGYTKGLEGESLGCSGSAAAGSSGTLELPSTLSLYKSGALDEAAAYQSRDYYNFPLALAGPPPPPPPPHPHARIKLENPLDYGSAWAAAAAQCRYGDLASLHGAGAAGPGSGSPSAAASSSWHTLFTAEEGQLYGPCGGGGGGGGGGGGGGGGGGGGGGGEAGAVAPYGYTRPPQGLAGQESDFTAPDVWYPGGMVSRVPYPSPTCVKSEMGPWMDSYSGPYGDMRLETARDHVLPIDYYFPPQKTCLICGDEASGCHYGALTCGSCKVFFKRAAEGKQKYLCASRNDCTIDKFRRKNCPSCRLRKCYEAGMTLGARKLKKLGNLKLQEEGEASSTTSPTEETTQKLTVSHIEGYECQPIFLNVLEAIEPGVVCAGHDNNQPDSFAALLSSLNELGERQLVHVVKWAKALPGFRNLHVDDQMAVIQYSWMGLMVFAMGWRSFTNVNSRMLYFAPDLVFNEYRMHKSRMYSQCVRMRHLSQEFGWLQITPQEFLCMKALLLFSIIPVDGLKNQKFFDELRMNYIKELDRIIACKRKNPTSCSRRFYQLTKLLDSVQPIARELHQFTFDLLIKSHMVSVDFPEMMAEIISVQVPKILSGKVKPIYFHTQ
# In short: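 Androgen-driven proliferation in 22Rv1 cells is tracked as electrical impedance, taken 80 h after continuous exposure to compound (eight concentrations, 1:4 steps, maximum 100 uM final). Activity is fitted in the positive direction with DMSO as baseline.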
# [5] = target: AR (gene 367) (UniProt P10275); experiment: ACEA_AR_antagonist_80hr: ACEA Biosciences xCELLigence Real-Time Cell Analysis on Androgen Receptor Antagonism for Proliferation (AID 2283787);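 note: 22Rv1 human prostate cancer cells with growth followed by electrical impedance; hits lower the impedance growth signal relative to DMSO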
# In short: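 Growth-kinetic antagonist readout in 22Rv1 cells, taken 80 h after continuous compound exposure. Activity fitted as signal loss relative to DMSO negative control.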
# [6] = system: zebrafish Estrogen Receptor (ESR2B), gene 317733; experiment: ATG_zfER2b_XSP1: Attagene TRANS-FACTORIAL Multi-Species (XSP1) HepG2 Assay for zebrafish Estrogen Receptor (ESR2B) (AID 2283773)
# In short: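 Gain-of-signal endpoint relative to DMSO: reporter transcript levels quantified by RT-PCR and capillary electrophoresis after 24 h compound exposure of HepG2 cells expressing a zebrafish ER2b-Gal4 chimera.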
# [7] = system: frog Estrogen Receptor (ESR2), gene 100174814; experiment: ATG_frER2_XSP1: Attagene TRANS-FACTORIAL Multi-Species (XSP1) HepG2 Assay for frog Estrogen Receptor (ESR2) (AID 2283774)
# In short: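 Transactivation of an exogenous receptor-Gal4 fusion is tracked in transfected HepG2 cells via induced reporter transcript levels. After 24 h treatment, RT-PCR with capillary electrophoresis quantifies signal gain over DMSO.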
# [8] = system: zebrafish Estrogen Receptor (ESR2A), gene 317734; experiment: ATG_zfER2a_XSP1: Attagene TRANS-FACTORIAL Multi-Species (XSP1) HepG2 Assay for zebrafish Estrogen Receptor (ESR2A) (AID 2283778)
# In short: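 Cells were transfected, dosed for 24 h, then total RNA was isolated. After oligo(dT) reverse transcription, reporter sequences were amplified, FAM-labelled by primer extension, digested with HpaI and sized by capillary electrophoresis; DMSO served as baseline.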
# [9] = target: chicken Estrogen Receptor (ESR1), ESR1 (gene 396099) (UniProt P06212); experiment: ATG_chERa_XSP1: Attagene TRANS-FACTORIAL Multi-Species (XSP1) HepG2 Assay for chicken Estrogen Receptor (ESR1) (AID 2283779)
# Chain of chicken Estrogen Receptor (ESR1), ESR1 (gene 396099) (P06212 whole entry, looked up, the tested form may be a part): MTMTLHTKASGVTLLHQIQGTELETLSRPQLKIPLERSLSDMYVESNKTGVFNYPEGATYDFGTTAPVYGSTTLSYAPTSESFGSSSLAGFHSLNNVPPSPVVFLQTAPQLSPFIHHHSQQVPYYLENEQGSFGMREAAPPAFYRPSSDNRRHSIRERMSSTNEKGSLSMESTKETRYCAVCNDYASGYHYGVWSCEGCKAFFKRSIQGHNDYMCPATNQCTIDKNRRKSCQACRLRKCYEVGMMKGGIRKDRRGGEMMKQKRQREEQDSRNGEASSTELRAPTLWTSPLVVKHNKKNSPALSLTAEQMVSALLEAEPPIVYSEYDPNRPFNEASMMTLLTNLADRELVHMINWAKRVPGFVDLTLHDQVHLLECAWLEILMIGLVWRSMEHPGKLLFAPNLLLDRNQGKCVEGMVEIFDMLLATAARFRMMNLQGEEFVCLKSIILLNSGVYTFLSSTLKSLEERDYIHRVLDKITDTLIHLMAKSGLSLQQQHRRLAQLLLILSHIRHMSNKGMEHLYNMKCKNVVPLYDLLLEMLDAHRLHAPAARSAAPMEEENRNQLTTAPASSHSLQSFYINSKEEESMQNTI
# In short: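 Human liver HepG2, transient MRTU transfection (NR-Gal4 chimeras, GAL4-UAS reporters); 24 h compound exposure; 3 nM 6-alpha-fluorotestosterone in medium. Total RNA → RT-PCR → 6-FAM primer extension → HpaI → CE. Positive direction vs DMSO baseline.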
# [10] = target: Estrogen receptor (Homo sapiens) (UniProt P03372); experiment: ATG_hERa_XSP1: Attagene TRANS-FACTORIAL Multi-Species (XSP1) HepG2 Assay for human Estrogen Receptor (ESR1) (AID 2283780)
# Chain of Estrogen receptor (Homo sapiens) (P03372 whole entry, looked up, the tested form may be a part): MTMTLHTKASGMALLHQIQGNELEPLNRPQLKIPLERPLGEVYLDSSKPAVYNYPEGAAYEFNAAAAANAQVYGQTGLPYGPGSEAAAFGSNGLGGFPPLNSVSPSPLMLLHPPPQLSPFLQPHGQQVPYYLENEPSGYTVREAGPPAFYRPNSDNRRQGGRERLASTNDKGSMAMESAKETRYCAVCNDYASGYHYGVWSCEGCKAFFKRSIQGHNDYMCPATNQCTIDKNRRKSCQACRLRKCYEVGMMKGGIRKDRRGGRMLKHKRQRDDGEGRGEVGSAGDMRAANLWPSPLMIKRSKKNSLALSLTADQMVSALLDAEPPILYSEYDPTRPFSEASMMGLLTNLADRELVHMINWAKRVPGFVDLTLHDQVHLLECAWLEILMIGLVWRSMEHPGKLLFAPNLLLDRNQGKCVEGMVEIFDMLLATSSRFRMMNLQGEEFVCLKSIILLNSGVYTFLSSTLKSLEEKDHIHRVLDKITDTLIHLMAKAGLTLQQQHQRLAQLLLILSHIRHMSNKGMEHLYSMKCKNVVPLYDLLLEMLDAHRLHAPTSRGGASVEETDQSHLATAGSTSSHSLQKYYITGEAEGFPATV
# In short: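 HepG2 cells transiently transfected with GAL4-UAS reporter units and chimeric NR-Gal4 constructs; 24 h after dosing, reporter mRNA quantified by RT-PCR and capillary electrophoresis. Medium contained 3 nM 6-alpha-fluorotestosterone; activity fitted as gain-of-signal versus DMSO.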
# [11] = system: turtle Estrogen Receptor (ESR1), gene 101933533; experiment: ATG_trERa_XSP1: Attagene TRANS-FACTORIAL Multi-Species (XSP1) HepG2 Assay for turtle Estrogen Receptor (ESR1) (AID 2283781)
# In short: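 Activity was taken as gain of reporter transcript over DMSO controls. HepG2 cells carrying GAL4-UAS-driven reporters were exposed for 24 h before RNA was extracted and reporter sequences were measured by fluorescence after capillary separation.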
# [12] = STM_H9_NormalizedViability: Cytotoxicity Assessment at 120 hours in the Stemina devTOX quickPredict H9 human embryonic stem cell (hESC)-based Assay (AID 2283784)
# In short: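 Chemicals are tested blinded on H9 human embryonic stem cells in the pluripotent state, with medium exchanged daily. After background correction, fluorescence from CellTiter-Fluor is scaled against 0.1% DMSO wells, and decreases are scored.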
# [13] = target: Estrogen receptor beta (Homo sapiens) (UniProt Q92731); experiment: ATG_hERb_XSP1: Attagene TRANS-FACTORIAL Multi-Species (XSP1) HepG2 Assay for human Estrogen Receptor (ESR2) (AID 2283788)
# Chain of Estrogen receptor beta (Homo sapiens) (Q92731 whole entry, looked up, the tested form may be a part): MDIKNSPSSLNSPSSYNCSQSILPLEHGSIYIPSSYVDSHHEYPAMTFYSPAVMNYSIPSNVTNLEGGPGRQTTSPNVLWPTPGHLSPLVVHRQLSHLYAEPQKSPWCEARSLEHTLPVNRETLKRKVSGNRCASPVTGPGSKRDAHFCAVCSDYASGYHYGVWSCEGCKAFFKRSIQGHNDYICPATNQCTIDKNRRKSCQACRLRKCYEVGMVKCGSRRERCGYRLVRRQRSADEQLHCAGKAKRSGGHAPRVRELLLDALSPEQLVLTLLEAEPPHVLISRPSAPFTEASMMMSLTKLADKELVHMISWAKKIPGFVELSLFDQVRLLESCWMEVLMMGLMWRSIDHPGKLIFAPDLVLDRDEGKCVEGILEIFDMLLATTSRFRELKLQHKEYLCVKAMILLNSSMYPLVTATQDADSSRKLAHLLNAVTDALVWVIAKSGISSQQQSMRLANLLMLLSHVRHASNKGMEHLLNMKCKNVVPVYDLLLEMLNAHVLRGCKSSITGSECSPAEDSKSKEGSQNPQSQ
# In short: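 Measured endpoint is transcriptional gain of signal from a GAL4-UAS reporter controlled by chimeric ERβ in HepG2 liver cells. Exposure lasts 24 h alongside 3 nM 6-alpha-fluorotestosterone, with DMSO as negative control.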
# [14] = ATG_M_06_XSP1: Attagene TRANS-FACTORIAL Multi-Species (XSP1) HepG2 Assay for M06 Transcription Factor (Internal Marker) (AID 2283790)
# In short: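 Transfected HepG2 multi-reporter system treated 24 h in the presence of 3 nM 6-alpha-fluorotestosterone. The M06 internal marker transcript was quantified by RT-PCR with capillary electrophoresis as a background control, and gain of signal was scored versus DMSO.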
# [15] = ATG_M_61_XSP1: Attagene TRANS-FACTORIAL Multi-Species (XSP1) HepG2 Assay for M61 Transcription Factor (Internal Marker) (AID 2283797)
# In short: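 HepG2 cells transiently transfected with multiplexed GAL4-driven reporter units, dosed 24 h with 3 nM 6-alpha-fluorotestosterone present. Reporter mRNA quantified by RT-PCR, 6-FAM labelling, HpaI digestion and capillary electrophoresis; internal-marker background control, gain of signal versus DMSO.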
# [16] = ATG_M_19_XSP1: Attagene TRANS-FACTORIAL Multi-Species (XSP1) HepG2 Assay for M19 Transcription Factor (Internal Marker) (AID 2283798)
# In short: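 HepG2 cells transiently transfected with multiplexed GAL4-UAS reporter units, dosed 24 h with 3 nM 6-alpha-fluorotestosterone present for partial AR stimulation. Reporter mRNA measured by RT-PCR with capillary electrophoresis; gain-of-signal fitted relative to DMSO.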
# [17] = ATG_M_32_XSP1: Attagene TRANS-FACTORIAL Multi-Species (XSP1) HepG2 Assay for M32 Transcription Factor (Internal Marker) (AID 2283799)
# In short: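 HepG2 cells transiently transfected with multi-species TRANS reporter units, dosed 24 h with 3 nM 6-alpha-fluorotestosterone present. Internal-marker reporter mRNA quantified by RT-PCR and capillary electrophoresis; positive-direction fit versus DMSO.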
# [18] = target: Peroxisome proliferator-activated receptor gamma (Homo sapiens) (UniProt P37231); experiment: ATG_hPPARg_XSP1: Attagene TRANS-FACTORIAL Multi-Species (XSP1) HepG2 Assay for human Peroxisome Proliferator-activated Receptor gamma (PPARg) (AID 2283800)
# Chain of Peroxisome proliferator-activated receptor gamma (Homo sapiens) (P37231 whole entry, looked up, the tested form may be a part): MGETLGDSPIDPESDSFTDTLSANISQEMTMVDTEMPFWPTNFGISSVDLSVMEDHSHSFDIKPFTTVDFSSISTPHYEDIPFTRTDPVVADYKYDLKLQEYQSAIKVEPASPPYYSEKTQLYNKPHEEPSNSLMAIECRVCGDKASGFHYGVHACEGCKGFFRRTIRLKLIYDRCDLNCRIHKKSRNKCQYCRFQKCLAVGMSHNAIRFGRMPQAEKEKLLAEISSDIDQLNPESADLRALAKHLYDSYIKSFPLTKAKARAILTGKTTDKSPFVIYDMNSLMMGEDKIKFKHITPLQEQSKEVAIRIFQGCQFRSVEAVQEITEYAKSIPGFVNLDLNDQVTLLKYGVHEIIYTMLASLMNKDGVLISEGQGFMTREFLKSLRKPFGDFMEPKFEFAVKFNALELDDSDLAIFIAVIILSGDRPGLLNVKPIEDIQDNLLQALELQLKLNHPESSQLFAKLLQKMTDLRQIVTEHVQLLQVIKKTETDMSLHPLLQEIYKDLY
# In short: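 HepG2 cells transiently transfected with GAL4-UAS reporter units carrying chimeric NR-Gal4 proteins; 3 nM 6-alpha-fluorotestosterone present. After 24 h dosing, reporter mRNA quantified by RT-PCR and capillary electrophoresis; gain of signal relative to DMSO.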
# [19] = system: zebrafish Peroxisome Proliferator-activated Receptor gamma (PPARg), gene 557037; experiment: ATG_zfPPARg_XSP1: Attagene TRANS-FACTORIAL Multi-Species (XSP1) HepG2 Assay for zebrafish Peroxisome Proliferator-activated Receptor gamma (PPARg) (AID 2283801)
# In short: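 HepG2 cells transiently transfected with GAL4-UAS reporter units including a zebrafish PPARg–GAL4 chimera, dosed 24 h with 3 nM 6-alpha-fluorotestosterone present. Reporter mRNA quantified by RT-PCR, FAM labelling, HpaI digestion and capillary electrophoresis; induction versus DMSO.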
# [20] = target: mouse Peroxisome Proliferator-activated Receptor gamma (PPARg), Pparg (gene 19016) (UniProt P37238); experiment: ATG_mPPARg_XSP1: Attagene TRANS-FACTORIAL Multi-Species (XSP1) HepG2 Assay for mouse Peroxisome Proliferator-activated Receptor gamma (PPARg) (AID 2283802)
# Chain of mouse Peroxisome Proliferator-activated Receptor gamma (PPARg), Pparg (gene 19016) (P37238 whole entry, looked up, the tested form may be a part): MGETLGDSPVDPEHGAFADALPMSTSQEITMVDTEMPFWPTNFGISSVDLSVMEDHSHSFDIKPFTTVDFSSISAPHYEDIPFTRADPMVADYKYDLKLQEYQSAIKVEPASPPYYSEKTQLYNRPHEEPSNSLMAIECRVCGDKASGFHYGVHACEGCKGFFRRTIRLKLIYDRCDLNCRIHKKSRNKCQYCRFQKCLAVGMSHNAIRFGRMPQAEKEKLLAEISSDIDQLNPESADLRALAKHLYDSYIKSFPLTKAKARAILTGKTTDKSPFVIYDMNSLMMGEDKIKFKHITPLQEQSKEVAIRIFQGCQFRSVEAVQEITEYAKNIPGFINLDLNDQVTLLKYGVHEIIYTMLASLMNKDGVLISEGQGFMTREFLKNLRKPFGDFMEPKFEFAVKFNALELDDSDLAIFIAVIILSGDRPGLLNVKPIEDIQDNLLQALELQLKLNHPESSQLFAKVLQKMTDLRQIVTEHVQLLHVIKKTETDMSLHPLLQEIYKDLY
# In short: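 HepG2 cells transiently transfected with GAL4-UAS reporter units driven by mouse PPARg–GAL4 chimera; 3 nM 6-alpha-fluorotestosterone present. After 24 h dosing, reporter mRNA quantified by RT-PCR, fluorescent labelling and capillary electrophoresis; gain of signal versus DMSO.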
structure (smiles),measurement,setting,value
CCOP(=S)(Oc1ccc([N+](=O)[O-])cc1)c1ccccc1 (stereo not drawn),AC50,[1],50 µM (active)
same,AC50,[2],14.9 µM (active)
ClC1=C(Cl)C2(Cl)C3C(Cl)C(Cl)CC3C1(Cl)C2(Cl)Cl (stereo not drawn),AC50,[1],11.9 µM (active)
same,AC50,[2],13.6 µM (active)
same,AC50,[3],91.7 µM (active)
same,outcome,[4],inactive
same,AC50,[5],5.06 µM (active)
Nc1cc2c3c(c1)C(c1ccccc1)=N[C@@H](NC(=O)c1cccnc1)C(=O)N3CC2,outcome,[1],inactive
same,outcome,[2],inactive
same,outcome,[3],inactive
O=c1ssc(Cl)c1Cl,AC50,[1],0.671 µM (active)
same,outcome,[2],inactive
same,outcome,[3],inactive
CCCCN(CCCC)N=O,outcome,[1],inactive
same,outcome,[2],inactive
same,outcome,[3],inactive
Cc1ccc([N+](=O)[O-])cc1C,outcome,[1],inactive
same,outcome,[2],inactive
same,outcome,[3],inactive
Cc1cccc(N)c1,outcome,[1],inactive
same,outcome,[2],inactive
O=P(Oc1ccccc1)(Oc1ccccc1)Oc1ccccc1,AC50,[6],5.84 µM (active)
same,AC50,[7],2.77 µM (active)
same,outcome,[8],inactive
same,AC50,[9],0.8 µM (active)
same,AC50,[10],0.991 µM (active)
same,AC50,[11],1.66 µM (active)
same,AC50,[3],86.8 µM (active)
same,outcome,[12],inactive
same,outcome,[13],inactive
same,outcome,[14],inactive
same,outcome,[15],inactive
same,outcome,[16],inactive
same,outcome,[17],inactive
same,AC50,[18],6.88 µM (active)
same,AC50,[19],8.08 µM (active)
same,AC50,[20],6.18 µM (active)
CCCN(CCC)c1c([N+](=O)[O-])cc(C(C)C)cc1[N+](=O)[O-],AC50,[1],45.2 µM (active)
same,AC50,[2],58.7 µM (active)
same,AC50,[3],87.3 µM (active)
CSC(C)(C)C=NO,outcome,[1],inactive
same,outcome,[2],inactive
same,outcome,[3],inactive
ClC(Cl)c1ccccc1,outcome,[1],inactive
same,outcome,[2],inactive
O=[N+]([O-])c1ccccc1,outcome,[1],inactive
same,outcome,[2],inactive
O=C(O)C(Cl)Cl,outcome,[1],inactive
same,outcome,[2],inactive
O=[N+]([O-])c1ccc(Cl)c(Cl)c1,outcome,[1],inactive
same,outcome,[2],inactive
O=C(O)CF,outcome,[1],inactive
same,outcome,[2],inactive
same,outcome,[3],inactive
CCOC(=O)c1ccccc1N,outcome,[1],inactive
O=S(=O)(c1ccc(O)cc1)c1ccc(O)cc1,outcome,[1],inactive
O=P(OCC(Br)CBr)(OCC(Br)CBr)OCC(Br)CBr (stereo not drawn),AC50,[1],23.3 µM (active)
same,outcome,[2],inactive
same,outcome,[3],inactive
same,outcome,[4],inactive
same,outcome,[5],inactive
CCCCCCCc1ccc(O)cc1,AC50,[1],29.2 µM (active)
same,AC50,[2],50 µM (active)
same,AC50,[3],28 µM (active) and 26.6 µM (active) and 27.7 µM (active)
same,outcome,[4],inactive
same,AC50,[5],50 µM (active)
O=P1(N(CCCl)CCCl)NCCCO1 (stereo not drawn),outcome,[1],inactive
same,outcome,[2],inactive
CCOc1ccc(C(C)(C)COCc2cccc(Oc3ccccc3)c2)cc1,outcome,[1],inactive
same,AC50,[2],50 µM (active)
CCOP(=S)(OCC)SCSCC,AC50,[1],83.4 µM (active)
same,outcome,[2],inactive
Nc1ccc(Cl)cc1,AC50,[1],5.62 µM (active)
same,AC50,[2],8.97 µM (active)
same,AC50,[3],8.49 µM (active)
same,outcome,[3],inactive
CCCCOCC1CO1 (stereo not drawn),outcome,[1],inactive
same,outcome,[2],inactive
same,outcome,[3],inactive
CCCCc1ccc(O)cc1,outcome,[1],inactive
same,AC50,[2],8.13 µM (active)
same,AC50,[3],82.5 µM (active)
CCCCN(CCCC)SN(C)C(=O)Oc1cccc2c1OC(C)(C)C2,AC50,[1],57.4 µM (active)
same,AC50,[2],49.2 µM (active)
same,AC50,[3],79.2 µM (active)
OCC1CO1 (stereo not drawn),outcome,[1],inactive
same,outcome,[2],inactive
c1ccc2c(c1)Nc1ccccc1S2,outcome,[1],inactive
same,AC50,[2],21.7 µM (active)
same,outcome,[3],inactive
same,outcome,[12],inactive
ClC(Cl)(Cl)c1ccccc1,outcome,[1],inactive
same,outcome,[2],inactive
CC(Cc1ccc(OCC(=O)O)cc1)NCC(O)c1csc(C(F)(F)F)n1 (stereo not drawn),outcome,[1],inactive
same,outcome,[2],inactive
same,outcome,[3],inactive
CCCCOCCOP(=O)(OCCOCCCC)OCCOCCCC,outcome,[1],inactive
same,outcome,[2],inactive
